HCMV inh – inhibitors of human cytomegalovirus; HFF cells, HCMV-luciferase reporter, 72 h; hits give low values; activity change, negative = inhibition, % at 57.5 µM; actives 4.5% (n = 410,000); in the data active = activity change below about -60%; inconclusive = no clear call, values can overlap the other calls; inactive = above about -39%
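HFF cells seeded 16 h at 37C, treated with compounds, infected with luciferase-reporter HCMV at MOI 1 PFU/cell; luciferase read at 72 h post infection, normalized to buffer-only and Salinomycin controls.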
Pf growth 96h – inhibits malaria parasite growth, 96 h; P. falciparum luciferase reporter growth, 96 h; Potency, µM (titrated, usually from 28.7 µM), usual class: inhibitors; actives 6.9% (n = 320,000); AID 504834
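96 h incubation, 37 C, 5% CO2, of luciferase-reporter P. falciparum-infected RBCs (2% hematocrit, 0.05% parasitemia final) with test compounds; endpoint luminescence.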
Pf growth 48h – inhibits P. falciparum growth in the first generation, 48 h; P. falciparum luciferase growth in erythrocytes, 48 h; actives 5.9% (n = 310,000); Potency, µM (doses to about 28.7 µM), most hits filed as inhibitors; AID 504832
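Luciferase-expressing parasites in RBCs, 2% Hct / 0.1% parasitemia final; RPMI 1640 + 0.5% Albumax; 37 C, 5% CO2, one generation; luminescence read-out, lower signal = inhibition.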
HCV inh – HCV inhibition | Huh7.5.1 HCVcc-Cre infection, luciferase reporter, 44 h | Potency, µM (series often up to 41.8 µM), most hits filed as inhibitors | actives 3.4% (n = 340,000) | AID 651820
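Antiviral activity was scored by luciferase reporter output from cells infected with HCVcc-Cre (~0.5 moi) in presence of compound, 44 h infection period, cells seeded 1,000/well 4 h prior.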
Large screens that a line does not name were inactive; ! = a repeat was not active. A selection: hits, their analogues and other compounds. The true share with any hit is near 13%. Unless noted, calls follow the shape of the dose curve; as a rule, active = well fitted inhibition curve with a large enough effect; inconclusive = small, poorly fitted or top-dose-only effect, or another doubt; inactive = no such curve, though single readings can be large or run the other way.

O=C(NCc1cccnc1)/C(=C/c1ccc(-c2cccc(Cl)c2)o1)S(=O)(=O)c1ccccc1	Pf growth 96h 3.3µM, Pf growth 48h 13µM
Nc1c2c(nc3ccccc13)CCN(Cc1ccccc1)C2	Pf growth 96h 8.3µM, Pf growth 48h inconclusive, HCV inh inconclusive
O=C(OC1CCOC1=O)c1ccccc1C(=O)c1ccc(Cl)c([N+](=O)[O-])c1 (configuration not stated)	Pf growth 48h inconclusive, HCV inh 11µM (no result: HCMV inh)
CCOc1ccc(NS(=O)(=O)c2c(C)nc3sccn3c2=O)cc1	HCMV inh -100
Cc1cc(C)c(S(=O)(=O)c2ccccc2C)c(Cl)n1	none (no result: HCV inh)
Cc1cc(Br)cc(C)c1OCC(=O)NNC(=O)c1cccs1	Pf growth 96h 12µM
COc1ccc(C(=O)Nc2ccccc2C(N)=O)cc1	none (no result: Pf growth 96h)
O=C(Nc1cccc(S(=O)(=O)Nc2ccccc2Cl)c1)c1ccc(Cl)nc1	HCMV inh -86, HCV inh inconclusive
C=CCc1c(C)nc2nc(SCC(=O)Nc3ccccc3CC)nn2c1C	none (no result: Pf growth 96h, Pf growth 48h, HCV inh)
CCOc1ccc(OCC)c(NC(=O)CSc2nc3ccccc3c(=O)n2C)c1	HCMV inh -70, Pf growth 96h inconclusive, HCV inh inconclusive
Cn1cc(/C=N/NC(=O)c2ccccc2O)c2ccccc21	Pf growth 48h inconclusive
COc1cc(O)c(C(C)=O)c(OC)c1	HCMV inh inconclusive (no result: Pf growth 96h, Pf growth 48h)
Cc1ccc2ccc(C(Nc3ccccn3)c3ccccc3)c(O)c2n1 (configuration not stated)	HCV inh inconclusive (no result: Pf growth 48h)
Cc1ccc(C(=O)Nc2cccc(C(F)(F)F)c2)cc1Nc1cnccn1	Pf growth 96h inconclusive, Pf growth 48h inconclusive, HCV inh inconclusive
COCCCNCCCCSc1ccc(Cl)cc1	Pf growth 96h inconclusive, HCV inh 13µM
COc1cccc(NC(=O)CN2C(=O)NC3(CCCc4ccccc43)C2=O)c1 (configuration not stated)	Pf growth 96h 4.7µM
O=C(Cn1c(=O)n(-c2ccccc2Cl)c(=O)c2sc3ccccc3c21)NC1CCCCC1	none (no result: Pf growth 96h, Pf growth 48h, HCV inh)
CC(/C=N/NC(=O)c1cc(-c2cccnc2)nc2c1c(C)nn2-c1ccccc1)=C\c1ccccc1	Pf growth 96h 2.94µM, Pf growth 48h inconclusive, HCV inh inconclusive
O=C(Cn1cc(S(=O)(=O)Cc2ccccc2F)c2ccccc21)NCc1ccccc1Cl	none (no result: Pf growth 96h, Pf growth 48h, HCV inh)
NC(=O)CC(NC(=O)Cc1cccc2ccccc12)c1ccc(NCc2ccc(F)cc2)c([N+](=O)[O-])c1 (configuration not stated)	none
C=C1C(=O)O[C@@H]2[C@H]1CC[C@H](C)[C@]1(O)CCC(=O)[C@@]21C	HCMV inh -67.5, HCV inh inconclusive
O=C(NCc1ccccc1)c1cccc(S(=O)(=O)N2CCCCC2)c1	none
COc1cc(/C=N/Nc2nc(C)nc3c2cnn3-c2ccccc2)ccc1O	Pf growth 96h inconclusive, Pf growth 48h inconclusive, HCV inh 11µM
CCCCNC(=O)C1CCC(CNS(=O)(=O)c2ccc(C)cc2)CC1 (configuration not stated)	none
O=C(Nc1cccc(S(=O)(=O)N2CCCCC2)c1)c1ccc([N+](=O)[O-])o1	Pf growth 96h 9.3µM, Pf growth 48h inconclusive, HCV inh inconclusive
CCOC(=O)c1[nH]c(C)c(CCC(=O)Nc2cc(C)ccc2OC)c1C	none (no result: Pf growth 96h, Pf growth 48h, HCV inh)
CCN(CC)CCNC(=O)c1ccc(N2CCCCC2)c(NS(=O)(=O)c2ccc(C)cc2)c1	HCMV inh inconclusive, Pf growth 48h inconclusive, HCV inh 11µM
Cc1ccc(-c2[nH]ncc2C(=O)c2cccc(F)c2)c(O)c1	HCMV inh -75, Pf growth 96h inconclusive, Pf growth 48h inconclusive, HCV inh inconclusive
CCN(CC)c1nc2c(c(=O)[nH]c(=O)n2C)n1Cc1ccccc1	none
CCn1c2ccccc2c2cc(NC(=O)c3cccc(OC)c3OC)ccc21	Pf growth 96h 4.1µM, HCV inh inconclusive
CCOC(=O)c1c(C)[nH]c(C)c1S(=O)(=O)N1CCC(C(=O)Nc2ccc(OCC)cc2)CC1	none (no result: Pf growth 96h, Pf growth 48h, HCV inh)
Cc1ccc(N(Cc2cc(=O)[nH]c3ccccc23)C(=O)C(C)C)c(C)c1	Pf growth 48h inconclusive
Nc1ccccc1C#CC(=O)c1ccccc1	HCMV inh -100, Pf growth 48h inconclusive, HCV inh inconclusive
COc1cc(S(=O)(=O)N2CCC(c3nc4ccccc4s3)CC2)ccc1S(=O)(=O)NC1CCCC1	Pf growth 96h 9.3µM, Pf growth 48h inconclusive, HCV inh inconclusive
O=C(CSCc1nc2ccccc2[nH]1)Nc1ccc2ccccc2c1	Pf growth 96h inconclusive, HCV inh inconclusive
O=C(NCc1ccccc1)C(c1cc2ccccc2o1)n1c(=O)c(-c2ccco2)nc2ccccc21 (configuration not stated)	none (no result: Pf growth 96h, Pf growth 48h, HCV inh)
COC(=O)C1(O)CC(c2ccccc2)C(C(=O)c2ccccc2)N1c1ccc(F)cc1 (configuration not stated)	none (no result: Pf growth 96h, Pf growth 48h, HCV inh)
COc1ccccc1N1CCN(C(=O)c2cc3sccc3n2C)CC1	HCMV inh -76, Pf growth 96h inconclusive, HCV inh inconclusive
O=C(c1cccs1)N1CCCC(c2nc3c(nnn3Cc3ccccc3)c(=O)[nH]2)C1 (configuration not stated)	Pf growth 96h 5.9µM, Pf growth 48h 8.3µM
CCOc1ccc(OCC(=O)NCCS(=O)(=O)N2CCN(c3cccc(Cl)c3)CC2)cc1	none (no result: Pf growth 96h, Pf growth 48h, HCV inh)
Cc1c(Cl)cccc1NC(=O)COC(=O)c1c2c(nc3ccccc13)CCN(Cc1ccccc1)C2	Pf growth 96h 2.9µM, Pf growth 48h 13µM, HCV inh inconclusive
CCOC(=O)N1CCN(C(=O)c2ccc3c(c2)N(Cc2cc(C)ccc2C)C(=O)c2ccccc2S3=O)CC1 (configuration not stated)	HCMV inh -88.5!, Pf growth 48h inconclusive, HCV inh inconclusive
Cc1c(C(=O)N2CCOCC2)cc(C(C)(C)C)n1-c1ccccc1	Pf growth 96h 9.3µM, Pf growth 48h 9.3µM
COc1ccc(-c2nc(N)nc(C(F)(F)F)c2-c2csc(C)n2)c(O)c1	none
Cc1ccc(Cn2c(CN3CCC(C(=O)NCc4cccnc4)CC3)cc3ccccc32)cc1	none (no result: Pf growth 96h, Pf growth 48h, HCV inh)
Cc1ccc2c(c1)C(=O)C(=O)N2Cc1ccc(OC(C)C)cc1	HCMV inh -76 (no result: Pf growth 96h, Pf growth 48h, HCV inh)
Clc1ccc2oc(-c3ccccc3)cc(=NCCCN3CCOCC3)c2c1	Pf growth 96h inconclusive, Pf growth 48h 4.7µM, HCV inh inconclusive
COc1ccc(Br)cc1CN(C)C(=O)Cc1ccc(OC)c(S(=O)(=O)N2CCOCC2)c1	Pf growth 96h 6.6µM, Pf growth 48h inconclusive, HCV inh inconclusive
CCOC(=O)Cn1cc(Cn2c3ccccc3c(=O)n2C(C)C)nn1	none (no result: Pf growth 96h, Pf growth 48h, HCV inh)
Cc1ccc(NC(=O)c2ccc(NCCc3ccccc3)c([N+](=O)[O-])c2)cc1F	Pf growth 96h 8.3µM, HCV inh inconclusive
COc1ccc(C(=O)Nc2cccc(C)n2)cc1S(=O)(=O)N1CCCc2ccccc21	HCMV inh -72, HCV inh 2.5µM (no result: Pf growth 96h, Pf growth 48h)
Cc1ccc(NC(=O)c2c(Nc3ccccc3C)sc(C(=O)c3ccccc3)c2N)cc1	none (no result: Pf growth 96h, Pf growth 48h, HCV inh)
Fc1ccc(CSc2ccc3nnc(-c4ccccn4)n3n2)cc1	Pf growth 96h 3.3µM, Pf growth 48h 3.7µM

Screening results: PubChem, National Center for Advancing Translational Sciences (NCATS)
